Test [1] is described as follows: ACEA_ER_80hr: ACEA Biosciences xCELLigence Real-Time Cell Analysis on Estrogen Receptor Agonism for Proliferation (AID 2282667; active means hit-call score of the fitted dose curve at least 0.9, where 1 is the maximum). As to conditions: T47D proliferation, impedance (xCELLigence), 80 h. The method, boiled down: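 T47D human breast cells were seeded on electrode plates, monitored overnight, then exposed continuously to compounds in eight-point 1:4 dilutions from 100 uM (max 0.5% DMSO). Impedance-based growth was read at 80 h, fitted upward relative to DMSO.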

Test [2] can be described thus: APR_HepG2_CellCycleArrest_24hr: Apredica 24-hour HepG2 Assay for Cell Cycle Arrest (AID 2282905).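 Further: cell cycle arrest scored as ratio of 2N to 4N nuclear DNA content.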 Conditions: imaging, actives raise or lower the signal. The method, boiled down: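 After 24 h exposure at 0.39–200 uM in 0.5% DMSO, fixed cells received Hoechst 33342 staining. Imaging quantified per-nucleus DNA content; gain or loss fitted against DMSO controls.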
The nature of test [3]: APR_HepG2_NuclearSize_24hr: Apredica 24-hour HepG2 Assay for Nuclear Size (AID 2282907). As to conditions: high-content imaging, actives raise or lower the signal. The method, boiled down:
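Nuclear size from Hoechst 33342-stained, formaldehyde-fixed HepG2 nuclei imaged by high-content microscopy, after 24 h dosing at ten concentrations from 0.39 to 200 uM in 0.5% DMSO; gain or loss relative to DMSO baseline.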

The nature of test [4]: APR_HepG2_MicrotubuleCSK_24hr: Apredica 24-hour HepG2 Assay for Microtubule CSK Stabilty (AID 2282909). Conditions: HepG2 microtubule cytoskeleton imaging, actives raise or lower the signal. The method, boiled down:
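Fixed HepG2 cells were stained for alpha-tubulin and imaged after 24 hr exposure to ten concentrations spanning 0.39–200 uM in 0.5% DMSO. Signal change was fitted in both directions relative to DMSO; taxol was the positive control.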

Test [5] can be described thus: APR_HepG2_MitoticArrest_24hr: Apredica 24-hour HepG2 Assay for Mitotic Arrest (AID 2282910). Conditions: high-content imaging, actives raise or lower the signal. In outline: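 High-content imaging of fixed HepG2 cells labeled with Hoechst 33342 and anti-phospho-histone H3, after 24 h treatment. Ten concentrations 0.39 to 200 uM in duplicate, final DMSO 0.5%; changes fitted both directions relative to DMSO.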

Test [6] can be described thus: APR_HepG2_MitoMembPot_24hr: Apredica 24-hour HepG2 Assay for Mitochondrial Membrane Potential (AID 2282911). As to conditions: imaging, actives raise or lower the signal. In outline: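 HepG2 human liver cells were exposed 24 hr to compounds at 0.39–200 uM (final DMSO 0.5% v/v) in duplicate. MitoTracker Red CMXRos (250 nM, 30 min) was loaded before formaldehyde fixation; fluorescence was imaged by ArrayScan HCS and fitted bidirectionally versus DMSO.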

Test [7] in a line: APR_HepG2_MitoMass_24hr: Apredica 24-hour HepG2 Assay for Mitochondrial Mass (AID 2282912). Conditions: high-content imaging, actives raise or lower the signal. The method, boiled down:
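Endpoint is MitoTracker Red CMXRos (250 nM, 30 min, pre-fixation) intensity from 20x high-content imaging, nuclei located by Hoechst. Human HepG2 cells received ten concentrations from 0.39 to 200 uM in 0.5% DMSO for 24 hr, duplicate wells. Bidirectional fit relative to DMSO.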

The nature of test [8]: APR_HepG2_p53Act_24hr: Apredica 24-hour HepG2 Assay for p53 Activation (AID 2282913).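 Further: p53 protein immunofluorescence averaged per cell in HepG2 with Hoechst nuclei.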 As to conditions: high-content imaging, actives raise or lower the signal. In outline:
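HepG2 cells exposed 24 hr to compounds at 0.39–200 uM (10 concentrations, duplicate), final DMSO 0.5% v/v. After formaldehyde fixation and Triton permeabilization, p53 was immunolabeled (sheep anti-p53, Cy5 secondary) with Hoechst 33342 nuclear counterstain, then imaged by high-content fluorescence microscopy.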

Test [9] in a line: APR_HepG2_CellCycleArrest_72hr: Apredica 72-hour HepG2 Assay for Cell Cycle Arrest (AID 2282914). Conditions: high-content imaging, actives raise or lower the signal. In outline:
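HepG2 cells were exposed to compounds at 0.39–200 uM (0.5% v/v DMSO final, duplicates) for 72 hr, fixed in 3.7% formaldehyde, permeabilized and stained with Hoechst 33342. Nuclear DNA content was quantified by high-content imaging; gain or loss of signal was fitted bidirectionally against DMSO.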

A short description of test [10]: APR_HepG2_CellLoss_72hr: Apredica 72-hour HepG2 Assay for Cell Loss (AID 2282915). Conditions: high-content imaging. In outline: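 Cell number comes from Hoechst 33342-labelled nuclei, imaged at 20x after 3.7% formaldehyde fixation. Dosing was 0.39–200 uM, ten concentrations in duplicate, 0.5% DMSO final, for 72 h. Bidirectional fit relative to DMSO baseline.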
Test [11] is described as follows: APR_HepG2_CellLoss_24hr: Apredica 24-hour HepG2 Assay for Cell Loss (AID 2282908). Conditions: high-content imaging. In outline: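 Nuclei stained with Hoechst 33342 after formaldehyde fixation (3.7%) were imaged at 20x to count cells. Exposure lasted 24 hr, at ten concentrations from 0.39 to 200 uM in duplicate, with 0.5% v/v DMSO. Fit bidirectional, relative to DMSO.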

A short description of test [12]: APR_HepG2_CellCycleArrest_1hr: Apredica 1-hour HepG2 Assay for Cell Cycle Arrest (AID 2282666). Conditions: high-content imaging, actives raise or lower the signal. The method, boiled down: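 Cell cycle arrest scored from nuclear DNA content (Hoechst 33342) using high-content imaging of fixed HepG2 cells after 1 h treatment across 0.39–200 uM, in duplicate. Gain or loss fitted relative to 0.5% DMSO.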

Test [13] is described as follows: APR_HepG2_CellLoss_1hr: Apredica 1-hour HepG2 Assay for Cell Loss (AID 2282668).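 Further: curves fitted both ways against DMSO so gain or loss of cells counts.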 As to conditions: high-content imaging. The method, boiled down:
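Cell number comes from high-content imaging of Hoechst-labelled nuclei in fixed HepG2 cells. Cells were exposed for 1 h to ten concentrations from 0.39 to 200 uM in 0.5% DMSO. Gain or loss was fitted against DMSO controls.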

A short description of test [14]: APR_HepG2_MicrotubuleCSK_1hr: Apredica 1-hour HepG2 Assay for Microtubule CSK Stabilty (AID 2282669). As to conditions: HepG2 microtubule cytoskeleton imaging, actives raise or lower the signal. In outline: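 Alpha-tubulin immunofluorescence, imaged by automated high-content microscopy with Hoechst nuclear segmentation, measured cytoskeletal change after 1 h dosing of HepG2 at 0.39–200 uM in 0.5% DMSO. Activity fitted in both directions relative to DMSO.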

Test [15] is described as follows: APR_HepG2_NuclearSize_1hr: Apredica 1-hour HepG2 Assay for Nuclear Size (AID 2282670). As to conditions: high-content imaging, actives raise or lower the signal. In outline:
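Nuclear size measured by high-content imaging of Hoechst 33342 nuclear stain after formaldehyde fixation; human HepG2 line exposed 1 hr to compounds at 0.39–200 uM in 0.5% DMSO, with bidirectional curve fitting relative to DMSO.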

A short description of test [16]: APR_HepG2_MitoticArrest_1hr: Apredica 1-hour HepG2 Assay for Mitotic Arrest (AID 2282672). As to conditions: high-content imaging, actives raise or lower the signal. In outline:
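Ten-point concentration series (0.39 to 200 uM, duplicates, 0.5% v/v DMSO) applied to human HepG2 liver cells for 1 hr. High-content imaging of phospho-histone H3 and Hoechst-stained nuclei after fixation and permeabilization; DMSO-normalised bidirectional fit.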

Test [17] in a line: APR_HepG2_P-H2AX_1hr: Apredica 1-hour HepG2 Assay for H2AX Phosphorylation (AID 2282673). Conditions: high-content imaging, actives raise or lower the signal. In outline:
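Phospho-H2A.x immunofluorescence (1:200, FITC secondary) plus Hoechst nuclear stain, quantified by high-content imaging in HepG2 after 1 hr compound exposure. Ten concentrations, 0.39 to 200 uM, in duplicate with 0.5% DMSO; fit both directions against DMSO.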

Test [18] in a line: APR_HepG2_MitoMass_1hr: Apredica 1-hour HepG2 Assay for Mitochondrial Mass (AID 2282674). As to conditions: high-content imaging, actives raise or lower the signal. The method, boiled down:
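Mitochondrial mass is taken from MitoTracker Red CMXRos (250 nM, 30 min, pre-fixation) fluorescence imaged at 20x in HepG2 cells. Exposure lasted 1 hr across ten concentrations, 0.39 to 200 uM, 0.5% DMSO; DMSO baseline, bidirectional fitting.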

A short description of test [19]: APR_HepG2_MitoMembPot_1hr: Apredica 1-hour HepG2 Assay for Mitochondrial Membrane Potential (AID 2282675). Conditions: imaging, actives raise or lower the signal. In outline: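 Mitochondrial membrane potential read as MitoTracker Red CMXRos intensity by automated imaging of fixed HepG2 cells. Dye at 250 nM for 30 min pre-fixation; compounds 0.39 to 200 uM for 1 hour, duplicate wells, 0.5% DMSO.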

The nature of test [20]: APR_HepG2_StressKinase_1hr: Apredica 1-hour HepG2 Assay for Stress Kinase (AID 2282906). As to conditions: HepG2 stress kinase (phospho-c-Jun) imaging, actives raise or lower the signal. In outline: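 High-content imaging of phospho-c-Jun immunostaining (with Hoechst nuclear identification) after a 1 h exposure of HepG2 cells to 10 concentrations from 0.39 to 200 uM, final DMSO 0.5%. Fitted bidirectionally against DMSO.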

Results filed as inconclusive are left out. Active and inactive are the calls of the source. How the source made its calls, unless noted: active means hit-call score of the fitted dose curve at least 0.9, where 1 is the maximum; inactive means score below 0.9.

As for `CCCN(CCC)N=O`, the compound was called inactive in test [1], in test [2], in [3], in [4], in [5] and in [6]. The compound was called inactive in test [7], in test [8], in [9] and in [10].
As a reminder, the AC50 is the concentration giving half of the maximal activity seen. As for `CCOP(=S)(OCC)SCSC(C)(C)C`, the compound was called inactive in test [2], in test [3], in test [11], in test [4], in [5] and in [7]. The compound was called inactive in test [8], in [9] and in [10]. For the same compound, the AC50 in [6] was 49.4 nM (active).
In the case of `OCC(O)CO`, the compound was called inactive in test [1].
Take `CCC(C)(CC)c1cc(NC(=O)c2c(OC)cccc2OC)on1`: the call in test [12], in test [13], in test [14], in test [15], in [16] and in test [17] was inactive. Further, the result in test [18], in test [19], in test [2], in [20], in test [3] and in test [11] was inactive. Besides, the compound was classed as inactive in [4], in test [5], in [6], in [7] and in test [9]. In addition, the AC50 in [10] was 66.4 µM (active).
For the compound `Oc1ccc(Cl)cc1Cl`, the outcome in test [1], in test [2], in [3], in [4], in test [5] and in test [6] was inactive. Moreover, the compound was called inactive in test [7], in test [8], in [9] and in test [10].
As for `CCSC(=O)N(CC)C1CCCCC1`, the call in test [12], in test [13], in [14], in test [15], in [16] and in test [17] was inactive. The result in [18], in [19], in test [2], in [20], in test [3] and in [11] was inactive. In addition, the compound was called inactive in test [4], in test [5], in test [6], in test [7], in test [9] and in test [10].
Turning to `CCCCCCCCOC(=O)c1ccccc1C(=O)OCCCCCCCC`, the AC50 in [1] is 75.4 µM (active). In addition, the compound was called inactive in test [2], in test [3], in test [4], in test [5], in test [6] and in test [7]. Also, the result in test [8], in test [9] and in test [10] was inactive.
For the compound `c1ccc(-c2ccccc2)cc1`, the compound was classed as inactive in test [2], in test [3], in test [11], in [4], in test [5] and in test [6]. In addition, the call in [7], in test [8], in test [9] and in [10] was inactive.

The values above are taken from PubChem BioAssay (EPA / NIEHS).
